Source: PubChem (several laboratories)
Shown are actives, neighbours in structure and some others; about 1.3% of the full set was active somewhere.
TcdB inh – TcdB glycohydrolase inhibition | hit rate 0.24% among 350,000 | TcdB glycohydrolase enzymatic assay, plate reader | P18177 | inhibition, % at 9.99 µM; in the data active = inhibition above about 10%
MazF activator – activators of E. coli MazEF toxin-antitoxin RNase; P0AE70; FAM/BHQ RNA-DNA oligo cleavage fluorescence, 5 h; activation, % at 20 µM; hit rate 0.32% among 350,000; in the data active = activation above about 50%
Target sequence (P0AE70 whole entry, looked up): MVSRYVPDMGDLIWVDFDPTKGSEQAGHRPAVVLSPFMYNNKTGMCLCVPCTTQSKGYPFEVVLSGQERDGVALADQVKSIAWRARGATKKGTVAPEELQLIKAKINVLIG
Mtb hypoxia rep – inhibitors of hypoxia-regulated fluorescent reporter in Mycobacterium tuberculosis | fluorescence inhibition, % (concentration not given with the values) | hit rate 0.1% among 300,000 | M. tuberculosis hypoxia-regulated fluorescent reporter, fluorescence; in the data active = fluorescence inhibition mostly above about 23%, no sharp cut-off; inactive = mostly below about 17%
PfHsp40 yeast – rescue of PfHsp40-mediated yeast toxicity. S. cerevisiae expressing PfHsp40, growth rescue, ATP luminescence. growth rescue, % at 12.5 µM. hit rate 0.68% among 340,000. AID 504582; in the data active = growth rescue above about 28%, passing the limit was not always enough;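 note: yeast W303a lacking pdr1 and pdr3 grown in galactose medium; growth measured after three days at 30 °C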
Sa RN4220 lethal – kills Staphylococcus aureus RN4220. S. aureus RN4220 growth, OD600, 16 h. inhibition, % (no concentration beside the values). hit rate 0.33% among 330,000; in the data active = inhibition above about 85%;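 note: plate controls were untreated cells for no effect and reference antibiotic for full effect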
Sa ugtP lethal – kills S. aureus RN4220 lacking UgtP. S. aureus RN4220 ugtP deletion, OD600 growth, 16 h. growth inhibition, % (no concentration beside the values). hit rate 0.54% among 330,000; in the data active = growth inhibition above about 68%;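 note: plate controls were untreated wells for no effect and antibiotic for full effect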
Starred values were filed as active, the others as inactive.

Results for O/N=C/c1cc(Br)ccc1OCc1cccc(F)c1 ?
MazF activator: 7; PfHsp40 yeast: 279*

What do the screens show for `CCOc1ccc(C(Nc2cccnc2)c2cc(Cl)c3cccnc3c2O)cc1` (configuration not stated)?
TcdB inh: 3; MazF activator: -25; Mtb hypoxia rep: 6; PfHsp40 yeast: 92*; Sa RN4220 lethal: 15; Sa ugtP lethal: 2

How did CC(N)=C(C#N)C(=O)CN1CCCCC1 do in these assays?
Mtb hypoxia rep: -2; Sa RN4220 lethal: 3; Sa ugtP lethal: -5

Results for Oc1ccc(Cl)c2cccnc12 ?
TcdB inh: 1; MazF activator: 9; Mtb hypoxia rep: 3; PfHsp40 yeast: -1; Sa RN4220 lethal: 97*; Sa ugtP lethal: 98*

How did Cc1ccc(C(=O)c2c(C)oc3c2C(=O)C(=O)c2ccccc2-3)cc1 do in these assays?
MazF activator: 3; PfHsp40 yeast: 4; Sa RN4220 lethal: 109*; Sa ugtP lethal: 93*

What do the screens show for `CCN1C(=O)/C(=C/C=C2/SCCN2C)SC1=S`?
MazF activator: inactive; PfHsp40 yeast: 0; Sa RN4220 lethal: -3; Sa ugtP lethal: 5

How did COc1ccc(NC(=O)Nc2ccc3c(c2)CC(=O)N(C(C)CO)CC(C)C(CN(C)C(=O)Nc2ccccc2)O3)cc1 (configuration not stated) do in these assays?
Mtb hypoxia rep: 6; Sa RN4220 lethal: 2; Sa ugtP lethal: -8

Results for Cc1ccc(NC(=O)/C(C#N)=C/c2ccc(C)s2)c(C)c1 ?
MazF activator: 190*; Mtb hypoxia rep: 13; PfHsp40 yeast: 2; Sa RN4220 lethal: 1; Sa ugtP lethal: 2

Results for O=c1[nH]c2cc3c(cc2cc1CN(Cc1cccnc1)Cc1nnnn1Cc1ccco1)OCCO3 ?
TcdB inh: -1; MazF activator: 54*; Mtb hypoxia rep: 4; PfHsp40 yeast: 0; Sa RN4220 lethal: 8; Sa ugtP lethal: 9

Results for COC(=O)C1=C(c2ccc(-c3ccccc3)c(F)c2)C[C@@H]2CC[C@H]1N2C(=O)N1CCCC1 ?
TcdB inh: 0; MazF activator: 1; PfHsp40 yeast: 29*

How did c1c[nH]c(CN2CCN(Cc3ncc[nH]3)CC2)n1 do in these assays?
TcdB inh: 3; MazF activator: 2; PfHsp40 yeast: 384*

Results for COc1ccc(C(=O)/C=C2\Sc3ccccc3N2C)cc1 ?
TcdB inh: 2; MazF activator: 11; Mtb hypoxia rep: 4; PfHsp40 yeast: 1; Sa RN4220 lethal: 7; Sa ugtP lethal: 7

How did Cc1ccccc1NS(=O)(=O)c1nnc(NC(=O)c2ccccc2F)s1 do in these assays?
TcdB inh: -2; MazF activator: -2; Mtb hypoxia rep: 5; PfHsp40 yeast: 0; Sa RN4220 lethal: 8; Sa ugtP lethal: 3

Results for CCc1cc(C(=O)NNC(=S)NCC2CCCO2)cs1 (configuration not stated) ?
MazF activator: -6; Mtb hypoxia rep: 5; PfHsp40 yeast: 0; Sa RN4220 lethal: 7; Sa ugtP lethal: 7

What do the screens show for `CO[C@H]1CN(C)C(=O)c2cc(NC(=O)Nc3cc(F)ccc3F)ccc2OC[C@@H](C)N(C(=O)c2cnccn2)C[C@@H]1C`?
TcdB inh: 0

What do the screens show for `Cc1ccc(S(=O)(=O)Oc2ccccc2C=C2C(=O)N(C)C(=O)N(C)C2=O)cc1`?
TcdB inh: 0; MazF activator: -4; Mtb hypoxia rep: 11; PfHsp40 yeast: 0; Sa RN4220 lethal: 16; Sa ugtP lethal: 10

What do the screens show for `Cc1ccc(S(=O)(=O)N(C)c2c(C)ccc(S(=O)(=O)N3CCN(C=O)CC3)c2C)cc1`?
TcdB inh: 0; MazF activator: -1; Mtb hypoxia rep: 0; PfHsp40 yeast: 1; Sa RN4220 lethal: 7; Sa ugtP lethal: -3

How did O=C1CCC=CCC(CC(=O)N(CCO)Cc2ccccc2)C(=O)NC(Cc2c[nH]c3ccccc23)CO1 (configuration not stated) do in these assays?
Mtb hypoxia rep: 7; Sa RN4220 lethal: 2; Sa ugtP lethal: 0

How did CCc1ccc(OCC(=O)NNCC(=O)Nc2ccc(OC)cc2)cc1 do in these assays?
TcdB inh: 0; MazF activator: 6; Mtb hypoxia rep: 57*; PfHsp40 yeast: 0; Sa RN4220 lethal: 2; Sa ugtP lethal: 2

Results for O=C(C[C@H]1C[C@H]2c3cc(NC(=O)Nc4ccccc4)ccc3O[C@H]2[C@@H](CO)O1)NCc1ccncc1 ?
TcdB inh: 1

How did CCCCCC/C(=N/O)c1ccccn1 do in these assays?
MazF activator: 4; PfHsp40 yeast: 162*

What do the screens show for `Cc1cc(NN=Cc2c(O)ccc3ccccc23)nc(-c2ccccc2O)n1`?
Mtb hypoxia rep: 9; Sa RN4220 lethal: 99*; Sa ugtP lethal: 98*

What do the screens show for `COc1ccc(NC(=O)CN(C)C(=O)CNC(=O)c2sc3ccccc3c2Cl)cc1`?
TcdB inh: -1; MazF activator: -1; Mtb hypoxia rep: 8; PfHsp40 yeast: -1; Sa RN4220 lethal: 0; Sa ugtP lethal: 2

Results for CCCCn1c(=O)c(C(=O)Nc2ccccc2S(N)(=O)=O)c(O)c2ccccc21 ?
MazF activator: 2; Mtb hypoxia rep: 3; PfHsp40 yeast: 1; Sa RN4220 lethal: 93*; Sa ugtP lethal: 61

How did COC(=O)NN=Cc1cn(CCOc2ccc(OC)cc2)c2ccccc12 do in these assays?
Mtb hypoxia rep: -3; Sa RN4220 lethal: 1; Sa ugtP lethal: 3

Results for CCCCCCCn1c(=O)c(C(=O)Nc2cnccn2)c(O)c2ccccc21 ?
TcdB inh: 0; MazF activator: 0; PfHsp40 yeast: 12; Sa RN4220 lethal: 98*; Sa ugtP lethal: 98*

How did CCn1nnnc1NCc1ccc(N2CCCC2)cc1 do in these assays?
MazF activator: 4; PfHsp40 yeast: 0; Sa RN4220 lethal: 7; Sa ugtP lethal: 5

How did O=C(COC(=O)Cc1ccc(Cl)cc1)NCc1cccs1 do in these assays?
TcdB inh: 4; MazF activator: 1; Mtb hypoxia rep: 29*; PfHsp40 yeast: 3; Sa RN4220 lethal: 0; Sa ugtP lethal: 7

Results for CCCOc1cccc(C2C(C(=O)c3ccco3)=C(O)C(=O)N2c2nnc(C)s2)c1 (configuration not stated) ?
TcdB inh: -2; MazF activator: -38; PfHsp40 yeast: 0

Results for CCOc1cc(/C=N/O)ccc1OCc1ccc(C)cc1 ?
TcdB inh: 11*; MazF activator: -4; PfHsp40 yeast: 4

What do the screens show for `O=C(Cn1sc2ccccc2c1=O)NC12CC3CC(CC(C3)C1)C2`?
MazF activator: -15; PfHsp40 yeast: 3; Sa RN4220 lethal: 106*; Sa ugtP lethal: 101*

How did CC(=NNc1ccc(Cl)c(C(=O)O)c1)c1ccccn1 do in these assays?
Mtb hypoxia rep: 5; Sa RN4220 lethal: 4; Sa ugtP lethal: -4

What do the screens show for `O=C(C[C@H]1CC[C@@H]2[C@H](COC[C@H](O)CN2C(=O)c2ccccn2)O1)NC1CCC1`?
TcdB inh: 0
